The values below come from PubChem BioAssay AID1259415 (National Center for Advancing Translational Sciences (NCATS), 2018).

In all, about 410,000 compounds went through this assay and about 18,000 (4.4%) were called active. About 7% were inconclusive and are not listed. Many of the other results were omitted from the sample, so actives are more common in it than they were. Values without a mark were called inactive. Rule as the data show it: active = activity change below about -60%; inconclusive = no clear call, values can overlap the other calls; inactive = above about -39%.
% is scaled to controls: 0 for no effect and ±100 for the full control effect.

This experiment is described as follows: qHTS Assay for inhibitors of the human cytomegalovirus (HCMV). To be noted: HFF cells, HCMV-luciferase reporter, 72 h; at 57.5 µM; active compounds read low. An excerpt:
NCGC Assay Overview: Infection with human cytomegalovirus (HCMV) continues to pose significant threats for pregnant women and immunocompromised hosts. HCMV causes serious morbidity and mortality in transplant recipients, and congenital HCMV is the leading infectious cause of mental retardation and deafness in children. In the 1990s, the annual costs associated with the disease burden of congenital CMV were estimated at around $2 billion. A HCMV vaccine is not available yet and HCMV therapies result in intolerable side effects and emergence of drug resistant viruses. […] Towards this goal we have developed and characterized a luciferase HCMV reporter that was initially used in 96 well plates and then optimized to 1536-well plates for utilization in screening of the MLSMR collection, the NGCG diversity collection and the NCGC Pharmaceutical Collection of approved and investigational drugs.
NCGC Assay Protocol Summary:
This is a cell-based assay for HCMV inhibition in HFFs cells. The screening used 2 compound doses and the HCMV-luciferase at MOI of 1 PFU/cell. Cells were treated and infected with HCMV. At 72 h post infection cell lysates were collected and luciferase activity was determined using the Glomax-Multi + Detection System (Promega, Madison, WI). Data were normalized to the controls for basal activity (buffer only) and known HCMV inhibitors Salinmoycin.
1536-well assay protocol for the assay:
(1) Add 3 ul CMV/HFF cell culture. 1000 cells/well in DMEM nirmal media.
(2) Incubate 16 hr at 37C.
(3) Add 23 nl control compound, 10uM of Salinomycin.
(4) Add 23 nl compounds in DMSO solution.
(5) Add 3 ul CMV suspension. Final 1 puf/ul, Virus stock 2000pfu/ul
(6) Incubate 72 hrs at 37C.
(7) Add 4 ul OneGlo Luc Reagent.
(8) Incubate 5 min at room temperature.
Take `Cc1c(S(=O)(=O)NC(C)c2ccccc2)c(=O)n(C)c(=O)n1C` (stereo unspecified): the activity change, negative = inhibition is -5.67%. For `CSc1ccccc1NC(=O)CN(C)CC(=O)Nc1cccc(Br)c1` the value was -99.6% (active); for `COc1ccccc1/C=C/c1nc(C#N)c(NC(C)c2ccccc2)o1` (stereo unspecified), 81.4%; for `COc1cccc2c1C(=O)c1c(O)c3c(c(O)c1C2=O)CC(O)(C(C)=NNC(=O)c1ccc(Cl)c(Cl)c1)CC3OC1CC(N)C(O)C(C)O1` (stereo unspecified), -99% (active). On to `CCc1ccccc1NC(=O)CN(C)C(=O)COc1ccc(C)nc1[N+](=O)[O-]`, for which the activity change, negative = inhibition is -24.2%.

Consider `Cc1ccc(C)c(N2CCN(C(=O)Cc3c(C(=O)O)c(C)cn3C)CC2)c1`, for which the activity change, negative = inhibition is 7.89%.

Turning to `O=C(NCc1cc(F)cc(C(F)(F)F)c1)C1CCC(=O)N(C2CCCC2)C1` (stereo unspecified), the activity change, negative = inhibition was 8.32%.

With `COc1ccc(N(Cc2ccc(N(C)C)cc2)C(=O)c2ccc(S(C)(=O)=O)cc2)cc1`, the activity change, negative = inhibition was 6.32%. For `COc1ccc(-c2nnc(SCC(=O)Nc3ccccc3C)o2)cc1OC` the value was 45.3%; for `Cc1[nH]c2ccccc2c1C(c1ccccc1)c1cccs1` (stereo unspecified), -20.6%. Under `COCCN(CCOC)S(=O)(=O)c1ccc(C(=O)Nc2nc3c(s2)CCc2ccccc2-3)cc1` stands -63.9% (active); under `O=c1onc(-c2cccs2)n1Cc1ccccc1`, -71.3% (active). For `CC(=O)c1ccc(NC(=O)N[C@@H](Cc2ccccc2)C(=O)O)cc1` the value was 23.2%.

On to `N#CCCN(CCC#N)c1nnc(-c2ccccc2)s1`, for which the activity change, negative = inhibition is 3.02%. For `CC1C(=O)N(Cc2ccccc2)c2ccccc2N1C(=O)c1ccccc1` (stereo unspecified) the value was -73.6% (active); for `CC(C)CNc1ncnc2c1cnn2Cc1ccc(Cl)cc1`, -30.5%; for `O=C(CNC(=O)COc1ccccc1)NCCc1ccccn1`, 31.2%. Regarding `COc1ccc(Cl)cc1NC(=O)CSc1nc2ccccc2c2nc(-c3ccccc3)nn12`, the activity change, negative = inhibition was 11.6%. Under `CCCCC(O)(CCCC)C(=O)NN(C(=O)CCl)c1ccccc1` stands -94.6% (active); under `CCN1C(=O)N[C@@H](CCc2ccccc2)C(C(=O)OC)=C1C`, -1.16%; under `Cc1ccc(Cl)cc1NC(=O)CSc1nc2ccccc2nc1Cc1ccccc1`, 36.7%. For `CCOC(=O)c1ccc(N2C(=O)c3n[nH]c(-c4ccco4)c3C2c2ccc(O)cc2)cc1` (stereo unspecified) the value was -8.9%; for `COc1ccc(NC(=O)COC(=O)CNC(=O)C2CCCCC2)cc1`, 16%; for `COc1ccc(C(=O)OCC(=O)NCC2CCCO2)cc1[N+](=O)[O-]` (stereo unspecified), 15.2%.

Turning to `CSc1ncccc1C(=O)N1CCCC(CCC(=O)NCc2ccccc2F)C1` (stereo unspecified), the activity change, negative = inhibition is -1.95%. As to `CN(C)CCCN(C(=O)c1ccc(S(=O)(=O)N2CCCc3ccccc32)cc1)c1nc2ccc(F)cc2s1`, the activity change, negative = inhibition was -113% (active).

In the case of `Cc1ccc(C(=O)N/C(=C/c2cccs2)C(=O)N2CCCCC2)cc1`, the activity change, negative = inhibition was -25.9%.

For `O=C1/C(=C/c2cccs2)CCC1C1CCCC1` (stereo unspecified), the activity change, negative = inhibition is -34.7%.

Regarding `COc1cc(C2C(C(=O)Nc3ccc(F)cc3)=C(C)Nc3nc(CCCO)nn32)cc(OC)c1OC` (stereo unspecified), the activity change, negative = inhibition was 8.48%. Under `O=c1c2ccccc2nc(/C=C/c2ccc(F)cc2)n1-c1ccccc1O` stands -99.8% (active); under `CCCCCC(=O)N1C[C@H](O)[C@@H](n2cc(COC(=O)c3ccccc3)nn2)C[C@@H]1c1ccc(C)cc1`, -7.72%; under `COc1ccc(Cc2n[nH]c(=S)n2NC(=O)Nc2ccc(C)cc2)cc1`, 4.71%. Under `O=C(CN1CCN(S(=O)(=O)/C=C/c2ccccc2)CC1)NC(=O)NCc1ccco1` stands 61.6%. Turning to `CCOC(=O)c1c(C)[nH]c(C)c1S(=O)(=O)N1CCCC(C(=O)NCc2ccccc2Cl)C1` (stereo unspecified), the activity change, negative = inhibition was -15.8%.

Turning to `Cc1[nH]c2ccccc2c1/C=C(/C#N)C(=O)NC(C)C`, the activity change, negative = inhibition is -36.7%. Under `COc1ccc(C(=O)/C=C/c2ccc(-c3ccccc3)cc2)cc1CSCC(=O)O` stands -1.55%; under `CCc1ccc(C(=O)NNC(=O)C2CCN(c3ncnc4sc(C)c(C)c34)CC2)cc1`, -65.2% (active); under `COC(=O)c1ccc(C)c(NC(=O)Cn2c(C)csc2=O)c1`, 0.424%. Turning to `O=C(Nc1ccc(Cl)cc1)c1cccc(OC(=S)N2CCOCC2)c1`, the activity change, negative = inhibition is -103% (active). On to `COc1cc(Cl)c(NC(=O)CC(C)S(=O)(=O)c2cc3c(cc2C)NC(=O)CO3)c(OC)c1` (stereo unspecified), for which the activity change, negative = inhibition is -4.28%.

With `O=C(CSC1c2ccccc2-c2ccccc21)N/N=C/c1ccccc1`, the activity change, negative = inhibition is 35.4%. Take `CCOc1ccc(S(=O)(=O)NCCSc2ccccc2)cc1`: the activity change, negative = inhibition is 43.7%. For `O=C1c2ccccc2C(Nc2ccc3c(c2)OCCO3)N1Cc1ccco1` (stereo unspecified) the value was -60.9% (active). As to `CCC(=O)c1ccc(OCC(O)Cn2nc(C)c(C(C)=O)c2C)cc1` (stereo unspecified), the activity change, negative = inhibition is -74.9% (active). Under `O=C(Nc1ccc(F)cc1F)c1ccc2c(=O)n3c(nc2c1)CCCCC3` stands 61.7%. On to `CC[C@]12c3[nH]c4cc(CCC(=O)N(C)C)ccc4c3CCN1C(=O)[C@@H](CC(=O)NCCCN(C)C)C[C@@H]2C(=O)N1CCN(C(=O)c2ccco2)CC1`, for which the activity change, negative = inhibition was -18.4%.
